The text below walks through data of PubChem BioAssay (NCATS).

Experiment [1] addresses Glutathione peroxidase 1 (Homo sapiens) (UniProt P07203). In words: Primary qHTS Assay for Inhibitors of Recombinant Selenoprotein Glutathione Peroxidase 1 (GPX1) (AID 1845191). Also: nearly all actives have a fitted effect of over 65% in size. As to activity, negative = inhibition: % is scaled to controls: 0 for no effect and ±100 for the full control effect. The method, boiled down: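 GPX1 10 nM, GR 100 nM, GSH 1 mM, NADPH 0.5 mM, CHP 0.5 mM (final). 30-min cpd preincubation, RT. Ex340/Em450 read t=0, t=15 min.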
For orientation: qHTS replaces the single test concentration by a dilution series.

In experiment [2] the target is Phospholipid hydroperoxide glutathione peroxidase GPX4 (Homo sapiens) (UniProt P36969). In words: Primary qHTS Assay for Inhibitors of Recombinant Selenoprotein Glutathione Peroxidase 4 (GPX4) (AID 1845192). Also: nearly all actives have a fitted effect of over 65% in size. As to activity change, negative = inhibition: series mostly up to about 50 µM; % is scaled to controls: 0 for no effect and ±100 for the full control effect. The method, boiled down:
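qHTS, GR-coupled: GPX4 200 nM + cpd 30 min RT → GSH 1 mM, NADPH 0.5 mM, GR 100 nM → CHP 0.5 mM start; fluor 340/450 at t0 and t15 min; no-enzyme wells as control.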

Experiment [3] deals with Luciferin 4-monooxygenase (Photinus pyralis) (UniProt P08659). In words: Primary firefly luciferase (FLuc) qHTS assay for identification of artifact compounds. (AID 1845220). Also: nearly all actives have a fitted effect of over 60% in size. Also: potency is read from the fitted curve at half-maximal effect.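 As to activity change, negative = inhibition: series mostly up to about 54 µM; plate controls were DMSO vehicle for no effect and no enzyme for full effect.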 The method, boiled down: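 qHTS, 15 min compound preincubation with substrate (10 uM luciferin, 10 uM ATP) at RT, then 10 nM FLuc; 5 min; luminescence; % inhibition vs no-enzyme/DMSO controls, 4-parameter Hill fit.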

Experiment [4] can be described thus: Primary fluorescence-based thiol-reactive (MSTI) qHTS assay for identification of artifact compounds. (AID 1845221). Also: nearly all actives have a fitted effect of over 65% in size. Also: potency is read from the fitted curve at half-maximal effect.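 As to activity change, negative = thiol reactive: series mostly up to about 54 µM; thiol-reactive compounds lower the probe fluorescence signal.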 An outline of the steps: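 Thiol-reactive compounds detected by quenching of 4 uM MSTI fluorescence (525/598 nm) after 1 h room-temperature dark incubation in PBS pH 7.4, 2% DMSO. qHTS titration; percent inhibition Hill-fitted against Acetyl-MSTI/MSTI controls.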

Experiment [5] concerns Nanoluciferase (engineered Oplophorus gracilirostris luciferase). The experiment can be described thus: Primary Nanoluciferase (NLuc) qHTS assay for identification of artifact compounds. (AID 1845222). Also: potency is read from the fitted curve at half-maximal effect. As to activity, negative = inhibition: series mostly up to about 54 µM. The method, boiled down: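 Luminescence read-out of secreted NLuc in S16 cell conditioned medium (1:55); compounds tested with 15 min RT preincubation, then Nano-Glo substrate 1:100, 5 min. % inhibition vs no-enzyme and DMSO controls, 4-parameter Hill fit.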

Experiment [6] can be described thus: Primary redox qHTS assay for identification of artifact compounds. (AID 1845223).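 Also: 0% = DMSO and 100% = reference compound.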 An outline of the steps:
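Redox-cycling detection via DTT (250 uM final) oxidation coupled to Amplex Red (25 uM)/HRP (250 mU/mL) in HBSS. 15 min preincubation plus 30 min after DTT, room temperature. Ex/Em 525/598 nm; 4-parameter Hill fit against DMSO and 10 uM DA3003.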

Unmarked numbers belong to inactive results. Results filed as inconclusive are left out. Calls of active or inactive are those of the source. Calls follow the shape of the dose curve; as a rule, active = well fitted curve in the direction sought with a large enough effect; inconclusive = small, poorly fitted or top-dose-only effect, or another doubt; inactive = no such curve, though single readings can be large; an effect the other way counts as inactive or inconclusive. Where a SMILES comes first, the peptide text is derived from it. The star is where a group is joined. Cbz = O=C(OCc1ccccc1)*; CH2Cl = ClC*

Chain of Phospholipid hydroperoxide glutathione peroxidase GPX4 (Homo sapiens) (P36969 whole entry, looked up): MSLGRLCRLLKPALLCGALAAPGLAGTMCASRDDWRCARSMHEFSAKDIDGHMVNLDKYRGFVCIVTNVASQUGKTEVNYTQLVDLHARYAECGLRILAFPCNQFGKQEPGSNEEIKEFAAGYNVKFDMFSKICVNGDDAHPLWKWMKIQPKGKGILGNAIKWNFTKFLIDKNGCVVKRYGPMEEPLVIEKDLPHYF
Chain of Glutathione peroxidase 1 (Homo sapiens) (P07203 whole entry, looked up): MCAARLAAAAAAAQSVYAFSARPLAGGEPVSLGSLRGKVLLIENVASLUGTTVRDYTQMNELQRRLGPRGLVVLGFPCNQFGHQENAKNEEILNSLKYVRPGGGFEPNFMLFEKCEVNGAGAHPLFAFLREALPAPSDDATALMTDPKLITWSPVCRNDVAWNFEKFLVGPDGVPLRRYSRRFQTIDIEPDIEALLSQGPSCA

Turning to `Fc1ccc2[nH]ccc2c1-c1nc(N2CCOCC2)c2sc(CN3CCN(CC4CC4)CC3)cc2n1`, the Potency result in experiment [1], in experiment [2], in experiment [3], in experiment [4], in experiment [5] and in experiment [6] was “inactive” throughout.

On to `C[C@@]12C(=O)N(c3ccc(C(=O)Nc4cccc5cccnc45)cc3)C(=O)[C@@H]1[C@@H]1C=C[C@H]2C1`, for which the Potency entry in experiment [1], in experiment [2], in experiment [3], in experiment [4], in experiment [5] and in experiment [6] was “inactive” each time.

As to `COc1ccccc1N1CCN(CC[C@@](C)(C(=O)C2CCCCC2)c2ccccc2)CC1`, the Potency result in experiment [1], in experiment [2], in experiment [3], in experiment [4], in experiment [5] and in experiment [6] was “inactive” throughout.

In the case of `CC(=O)NC(C(=O)O[C@H]1CCC(C)(C)[C@@H]2CC=C3C(=O)OCC3(O)[C@@]12C)C(C)C` (stereo not given in full), the Potency entry in experiment [1], in experiment [2], in experiment [3], in experiment [4], in experiment [5] and in experiment [6] was “inactive” each time.

For `CC(C)NCCCn1c(Sc2cc3c(cc2I)OCO3)nc2c(N)ncnc21`, the Potency result in experiment [1], in experiment [2], in experiment [3], in experiment [4], in experiment [5] and in experiment [6] was “inactive” in each case.

Consider `COc1cc(OC)c2c(=O)[nH]c(-c3cc(C)c(OCCO)c(C)c3)nc2c1`, for which the Potency entry in experiment [1], in experiment [2], in experiment [4], in experiment [5] and in experiment [6] was “inactive” each time. In addition, in experiment [3], the Potency was 15.1 µM (active).

As to `C=C1C(=O)O[C@@H]2C[C@@]3(C)CCCC(=C)[C@]3(O)C[C@H]12`, the Potency result in experiment [1], in experiment [2], in experiment [3], in experiment [4], in experiment [5] and in experiment [6] was “inactive” each time.

Consider `CC1=C2C[C@@]3(C)C(CCC[C@@H]3C)C(O)C2OC1=O` (stereo not given in full), for which the Potency entry in experiment [1], in experiment [2], in experiment [3], in experiment [4], in experiment [5] and in experiment [6] was “inactive” throughout.

In the case of `CC(C)c1cc(-c2ccc(F)c3ccccc23)nc(N)n1`, the Potency entry in experiment [1], in experiment [2], in experiment [3], in experiment [4], in experiment [5] and in experiment [6] was “inactive” each time.

On to `COc1ccc(CN2CCN(CCCSc3cc(C(C)(C)C)c(O)c(C(C)(C)C)c3)CC2)c(OC)c1OC`, for which the Potency entry in experiment [1] and in experiment [2] was “inactive” throughout. Moreover, the activity change, negative = inhibition in experiment [3] is 3.48% [at 11.6 µM]. Also, in experiment [4], the activity change, negative = thiol reactive was 2.62% [at 11.5 µM]. Also, in experiment [5], the activity, negative = inhibition was 3.22% [at 11.6 µM]. The redox activity (% of DA3003) in experiment [6] is 6.4% [at 11.5 µM].

For the compound `Cc1nc2c(C(F)(F)F)cccc2nc1-c1ccc(-c2cccc(S(C)(=O)=O)c2)cc1`, the Potency result in experiment [1], in experiment [2], in experiment [3], in experiment [4], in experiment [5] and in experiment [6] was “inactive” each time.

As for `C=C1C(=O)OC2/C=C(/C)C3=CC(=O)C(C)(CC(OC(=O)/C(C)=C/COC(C)=O)C12)O3` (stereo not given), the Potency entry in experiment [1], in experiment [2], in experiment [3], in experiment [5] and in experiment [6] was “inactive” in each case. For the same compound, in experiment [4], the Potency was 4.12 µM (active).

As to `CC1(C)CC[C@]23CO[C@@]4(CCC5[C@@]6(C)CC[C@H](O[C@@H]7OC[C@H](O[C@@H]8O[C@H](CO)[C@@H](O)[C@H](O)[C@H]8O[C@@H]8OC[C@@H](O)[C@H](O)[C@H]8O)[C@H](O)[C@H]7O)[C@@](C)(CO)C6CC[C@@]5(C)[C@]4(C)CC2=O)[C@@H]3C1` (stereo not given in full), the Potency result in experiment [1] and in experiment [2] was “inactive” in each case. Moreover, in experiment [3], the outcome was “inactive [at 11.6 µM]”. In addition, the activity change, negative = thiol reactive in experiment [4] is 249% [at 11.5 µM]. In addition, the activity, negative = inhibition in experiment [5] is 3.95% [at 11.6 µM]. Moreover, the redox activity (% of DA3003) in experiment [6] is -0.913% [at 11.5 µM].

As for `O=C(Nc1ccc2[nH]c(=O)oc2c1)C(=O)N1CCC(Cc2ccc(F)cc2)CC1`, the Potency result in experiment [1], in experiment [2], in experiment [3], in experiment [4], in experiment [5] and in experiment [6] was “inactive” each time.

Take `CCCSc1nc(N[C@@H]2C[C@H]2c2ccc(F)c(F)c2)c2nnn([C@@H]3C[C@H](OCCO)[C@@H](O)[C@H]3O)c2n1`: the Potency result in experiment [1], in experiment [2], in experiment [3], in experiment [4], in experiment [5] and in experiment [6] was “inactive” in each case.

On to `CC(C)C[C@H](NC(=O)CNC(=O)OCc1ccccc1)C(=O)N[C@@H](Cc1ccccc1)C(=O)CCl` (Cbz-Gly-Leu-Phe-CH2Cl), for which the Potency result in experiment [1], in experiment [2], in experiment [3], in experiment [4], in experiment [5] and in experiment [6] was “inactive” each time.

As for `Cn1c(SCC(=O)N2CCC[C@H]2C(=O)Nc2ccccc2-c2ccccc2)nc2ccccc21`, the Potency entry in experiment [1], in experiment [2], in experiment [3], in experiment [4], in experiment [5] and in experiment [6] was “inactive” throughout.

Consider `O=C(NCCCCCCCCNC(=O)C(Cl)Cl)C(Cl)Cl`, for which the Potency entry in experiment [1], in experiment [2], in experiment [3], in experiment [4], in experiment [5] and in experiment [6] was “inactive” in each case.

As for `CCC[C@H](N[C@H]1CCc2cc(F)cc(F)c2C1)C(=O)Nc1cn(C(C)(C)CNCC(C)(C)C)cn1`, the Potency result in experiment [1], in experiment [2], in experiment [3], in experiment [4], in experiment [5] and in experiment [6] was “inactive” each time.

Regarding `Cc1noc(-c2ccc(-c3ccc(CC(=O)O)cc3)cc2)c1NC(=O)O[C@H](C)c1ccccc1Cl`, the Potency entry in experiment [1], in experiment [2], in experiment [3], in experiment [4] and in experiment [6] was “inactive” throughout. Further, in experiment [5], the Potency is 9.53 µM (active).
